Laboratory results from PubChem BioAssay AID1159580 (chemical genetic matrix, 2015).
“And” between values parts separate entries of the source, which are not always exact repeats. Equal values may be shown once. Among all 5,500 compounds or so, about 2,000 (36%) were called active. Another 18% or so got no clear call; they are omitted. No stated cut-off is given here; in the data, active means normalized growth mostly below about 0.91 (no sharp cut-off); inconclusive means no clear call, values can overlap the other calls; inactive means mostly above about 0.92. The list shows a part of the results.

Assay: chemical genetic growth profiling, strain panel (AID 1159580);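 further: tested at 20 µM; growth read once vehicle control cultures reached saturation at 30 °C; 1 = growth at the plate median or of vehicle wells; lower values mean less growth of the strain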
Details: S. cerevisiae deletion strains, growth OD

Measured: normalized growth

CC[N+]1(C)CCCC(OC(=O)C(O)(c2ccccc2)c2ccccc2)C1 (stereo not given)
inactive: locus YAL013W, strain DEP1, hits give low values 1.01 | locus YAL021C, strain ccr4, hits give low values 1.01 | locus YAL026C, strain drs2, hits give low values 1.03 | locus YAL030W, strain snc1, hits give low values 1.02 | locus YBL061C, strain skt5, hits give low values 1.03 | locus YBR009C, strain hhf1, hits give low values 1.02 | locus YBR021W, strain FUR4, hits give low values 1.02 | locus YBR023C, strain chs3, hits give low values 1.02 | locus YBR171W, strain sec66, hits give low values 1.03 | locus YBR229C, strain ROT2, hits give low values 1.01 | locus YBR231C, strain swc5, hits give low values 1.03 | locus YBR279W, strain paf1, hits give low values 1.02 | locus YCL011C, strain gbp2, hits give low values 1.03 | locus YCL016C, strain dcc1, hits give low values 1.01 | locus YCL029C, strain bik1, hits give low values 1.02 | locus YCL061C, strain MRC1, hits give low values 1.02 | locus YCL069W, strain vba3, hits give low values 1.03 | locus YCR088W, strain abp1, hits give low values 1.02 | locus YDL005C, strain med2, hits give low values 1.03 | locus YDL035C, strain GPR1, hits give low values 1.02 | locus YDL040C, strain nat1, hits give low values 1.01 | locus YDL074C, strain BRE1, hits give low values 1 | locus YDL101C, strain DUN1, hits give low values 1.01 | locus YDL134C, strain PPH21, hits give low values 1.02 | locus YDL185W, strain tfp1, hits give low values 1.01 | locus YDL192W, strain arf1, hits give low values 1.02 | locus YDR001C, strain nth1, hits give low values 1.02 | locus YDR069C, strain doa4, hits give low values 1.03 | locus YDR101C, strain arx1, hits give low values 1.02 | locus YDR137W, strain rgp1, hits give low values 1.07 | locus YDR159W, strain sac3, hits give low values 1 | locus YDR162C, strain NBP2, hits give low values 1.01 | locus YDR195W, strain ref2 1.01 | locus YDR297W, strain sur2, hits give low values 1.02 | locus YDR318W, strain mcm21, hits give low values 1 | locus YDR334W, strain swr1, hits give low values 1.03 | locus YDR335W, strain msn5, hits give low values 1.03 | locus YDR388W, hits give low values 1.02 | locus YDR392W, strain spt3, hits give low values 0.931 | locus YDR502C, strain sam2, hits give low values 1.01 | locus YEL003W, strain gim4, hits give low values 1.02 | locus YEL037C, strain rad23, hits give low values 1.02 | locus YEL061C, strain CIN8 (second series), hits give low values 1.02 | locus YEL061C, strain CIN8, hits give low values 1.01 | locus YER015W, strain faa2, hits give low values 1.02 | locus YER016W, strain bim1, hits give low values 1.02 | locus YER110C, hits give low values 1.02 | locus YER111C, strain swi4, hits give low values 1.03 | locus YER155C, strain BEM2 (second series), hits give low values 1.01 | locus YER155C, strain BEM2, hits give low values 1 | locus YER167W, strain BCK2, hits give low values 1.01 | locus YFR010W, strain ubp6, hits give low values 1.03 | locus YGL078C, strain dbp3, hits give low values 1.02 | locus YGL086W, strain mad1, hits give low values 1 | locus YGL167C, strain pmr1, hits give low values 1.03 | locus YGL173C, strain kem1, hits give low values 1.04 | locus YGL227W, strain vid30, hits give low values 1.03 | locus YGL240W, strain doc1, hits give low values 1.03 | locus YGL248W, strain PDE1, hits give low values 1 | locus YGL253W, strain hxk2, hits give low values 1.03 | locus YGR078C, strain PAC10, hits give low values 1 | locus YGR135W, strain pre9, hits give low values 1.02 | locus YGR229C, strain SMI1, hits give low values 1.01 | locus YGR252W, strain gcn5, hits give low values 1 | locus YHR013C, strain ard1, hits give low values 1.04 | locus YHR027C, strain rpn1, hits give low values 1.02 | locus YHR030C, strain SLT2, hits give low values 1.01 and 1.02 | locus YHR079C, strain IRE1 (second series), hits give low values 1.01 | locus YHR079C, strain IRE1, hits give low values 1.03 | locus YHR094C, strain hxt1, hits give low values 1.01 | locus YHR129C, strain ARP1, hits give low values 0.999 | locus YHR142W, strain chs7, hits give low values 1.03 | locus YHR200W, strain rpn10, hits give low values 1.01 | locus YIL066C, strain RNR3, hits give low values 1.02 | locus YIL073C, strain SPO22, hits give low values 1.07 | locus YIL125W, strain kgd1, hits give low values 1 | locus YIR030C, strain dcg1, hits give low values 1.01 | locus YJL092W, strain hpr5, hits give low values 1.02 | locus YJL095W, strain BCK1 (second series), hits give low values 1.01 | locus YJL095W, strain BCK1, hits give low values 0.998 and 1.03 | locus YJL115W, strain asf1, hits give low values 1.03 | locus YJL129C, strain trk1, hits give low values 1.04 | locus YJL134W, strain LCB3, hits give low values 1 | locus YJL154C, strain vps35, hits give low values 1.02 | locus YJL164C, strain tpk1, hits give low values 1.01 | locus YJL166W, strain qcr8, hits give low values 1.03 | locus YJL168C, strain set2, hits give low values 1.01 | locus YJL187C, strain SWE1 (second series), hits give low values 1.01 | locus YJL187C, strain SWE1, hits give low values 1.02 | locus YJR043C, strain POL32, hits give low values 1.04
